The text below walks through data of PubChem BioAssay (NCATS).

For test [1], the system named is Zika virus NS2B-NS3 protease (linked construct). The test is described as follows: Primary screen NINDS Rhodamine qHTS for Zika virus inhibitors (AID 1347160). Also: nearly all actives have a fitted effect of over 55% in size. Also: potency is read from the fitted curve at half-maximal effect. The method, boiled down:
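In 10 mM Tris-HCl pH 8.0 containing 0.01% Tween 20, linked NS2B-NS3 protease (25 nM final) is exposed to test compounds for 15 min. Cleavage of 1.5 microM Rhodamine110 substrate is tracked by fluorescence over 15 min.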

Test [2] in a line: Panc-1005 Cancer Cell Toxicity qHTS against the NCATS CANVASS Library (AID 1347349). Also: nearly all actives have a fitted effect of over 60% in size. Also: potency is read from the fitted curve at half-maximal effect. As to activity change, negative = cytotoxicity: series mostly up to about 38 µM; % is scaled to controls: 0 for no effect and ±100 for the full control effect. Summed up: (§1)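 1000 cells/well seeded and rested 4 h at 37 °C before pin transfer of compounds in an 11-pnt series. Exposure 72 h at 37 °C/5% CO2; viability by CellTiter-Glo luminescence after 15 min at room temperature.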
Test [3] can be described thus: SW1088 Cancer Cell Toxicity qHTS against the NCATS CANVASS Library (AID 1347350). Also: nearly all actives have a fitted effect of over 75% in size. Also: potency is read from the fitted curve at half-maximal effect. As to activity change, negative = cytotoxicity: series mostly up to about 38 µM; % is scaled to controls: 0 for no effect and ±100 for the full control effect. Summed up: as §1
The nature of test [4]: COV-362 Cancer Cell Toxicity qHTS against the NCATS CANVASS Library (AID 1347352). Also: potency is read from the fitted curve at half-maximal effect. As to activity change, negative = cytotoxicity: series mostly up to about 38 µM; % is scaled to controls: 0 for no effect and ±100 for the full control effect. Summed up: (§2)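 qHTS cytotoxicity: compounds tested in 11 concentrations on 1000 seeded cells per well over 72 h; bortezomib served as control; signal from CellTiter-Glo luminescence.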
A short description of test [5]: A2780 Cisplatin Sensitive Ovarian Cancer Cell Toxicity qHTS against the NCATS CANVASS Library (AID 1347353). Also: nearly all actives have a fitted effect of over 60% in size. Also: potency is read from the fitted curve at half-maximal effect. The method, boiled down:
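Seventy-two-hour exposure of cisplatin-sensitive A2780 ovarian cells to an 11-concentration qHTS series; cytotoxicity is inferred from loss of ATPLite luminescence. Bortezomib titration served as positive control.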

The nature of test [6]: UWB1.289-WTBRCA1 Cancer Cell Toxicity qHTS against the NCATS CANVASS Library (AID 1347354). Also: potency is read from the fitted curve at half-maximal effect. The method, boiled down:
as §2

Test [7] relates to NAD(P)H diaphorase (Clostridium kluyveri). As to the kind of experiment: Diaphorse counterscreen qHTS: Assay Interference Panel against the NCATS CANVASS Library (AID 1347362). Also: 0% is about no effect. Summed up: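 Counterscreen for coupling-enzyme interference: resorufin fluorescence from resazurin/NADH turnover, read after 5 min at room temperature. Compounds were tested over an 11-point series after 15 min dark preincubation with diaphorase in PBS-Tween.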

A short description of test [8]: KB-8-5-11 Cancer Cell Toxicity qHTS against the NCATS CANVASS Library (AID 1347364). Also: nearly all actives have a fitted effect of over 75% in size. Also: potency is read from the fitted curve at half-maximal effect. Summed up:
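Natural products were titrated in 11 points onto KB-8-5-11 cells, 500 per well, and cytotoxicity was scored from CellTiter-Glo luminescence after 72 hr culture.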

A short description of test [9]: SDT Cancer Cell Toxicity qHTS against the NCATS CANVASS Library (AID 1347365). Also: nearly all actives have a fitted effect of over 60% in size. Also: potency is read from the fitted curve at half-maximal effect. The method, boiled down:
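Dispense 500 SDT cells per well; pin-transfer compounds; incubate 72 hr at 37C, 5% CO2, 95% RH; add CellTiterGlo and read luminescence.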

Test [10] is described as follows: G06 Cancer Cell Toxicity qHTS against the NCATS CANVASS Library (AID 1347368). Also: nearly all actives have a fitted effect of over 60% in size. Also: potency is read from the fitted curve at half-maximal effect. Summed up:
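Cytotoxicity toward canine glioma G06 cells is scored from cellular ATP via luminescence after 72 hr compound exposure at 500 cells/well.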

Test [11] addresses Nuclear receptor subfamily 1 group I member 3 (Homo sapiens) (UniProt Q14994). The test is described as follows: qHTS for Constitutive Androstane Receptor (CAR) Antagonist screened against the NCATS CANVASS Library (AID 1347372). Also: potency is read from the fitted curve at half-maximal effect. Summed up: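 HepG2-CYP2B6-hCAR double-stable cells plated, 4hr attach; cpd pin-transferred; CITCO 50 nM final; 24hr 37C/5% CO2; CellTiter-Fluor 1hr (fluorescence), then ONE-Glo luminescence.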

A short description of test [12]: qHTS for Hypoxia signaling pathway (HIF-1) agonists against the NCATS CANVASS Library (AID 1347375). Also: 0% is about no effect. The method, boiled down: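 Inducers of HIF-1 signaling were detected in ME-180 cells bearing an HRE-driven beta-lactamase reporter after 17 h compound exposure. Activity came from CCF4-AM FRET emission ratio (460/530 nm) in qHTS format.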
A short description of test [13]: DH5-alpha competent E. coli microbial cell viability qHTS against the NCATS CANVASS Library (AID 1347377). Also: 0% is about no effect. The conditions noted are these: outcome: dose series up to 46.1 µM unless noted. The method, boiled down:
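Cell viability of competent DH5-alpha E. coli is scored from ATP content by luminescence. Cells sit overnight at 37C with compound across an 11-point concentration series.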

Test [14] can be described thus: qHTS for Activators of p53 Stress Response Pathway screened against the NCATS CANVASS Library (AID 1347388). Also: potency is read from the fitted curve at half-maximal effect. As to activation: 0% is about no effect. Summed up:
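Beta-lactamase reporter driven by p53 response elements in HCT-116 cells, read as the 460 nm/530 nm emission ratio after CCF4 loading, following 16 h of exposure to an 11-point series. Cell viability was measured in the same wells by CellTiter-Glo luminescence.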

The nature of test [15]: qHTS assay for small molecule disruptors of mitochondrial membrane potential screened against the NCATS CANVASS Library (AID 1347389). Also: nearly all actives have a fitted effect of over 60% in size. Also: potency is read from the fitted curve at half-maximal effect. The method, boiled down: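 Compounds tested in 11-point qHTS series on HepG2 cells for 1 hr; membrane-potential dye added for 30 min at 37C. Lower red-to-green ratio indicates loss of potential.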
Test [16] is described as follows: qHTS for activators of Nrf2/ARE signaling pathway screened against the NCATS CANVASS Library (AID 1347391). Also: nearly all actives have a fitted effect of over 60% in size. Also: potency is read from the fitted curve at half-maximal effect. As to activation: 0% is about no effect. Summed up: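 Cells carrying an ARE-driven beta-lactamase reporter (HepG2 background) are dosed for 16 h, then stained with CCF4. Cell viability in the same wells is measured by CellTiter-Glo luminescence.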
The nature of test [17]: qHTS for activators of dead-cell proteases activity screened against the NCATS CANVASS Library (AID 1347392).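 Also: luminescence from protease leaking out of membrane-damaged cells cleaving impermeant substrate; 0% is about no effect; rising signal means more cytotoxicity.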 Summed up: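 Compounds are pin-transferred onto attached HepG2 cells, giving 11 final concentrations. After 5 h at 37C, AAF-aminoluciferin reagent is added and luminescence is recorded at room temperature.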
The nature of test [18]: qHTS for inhibitors of Wild type Zika virus screened against the NCATS CANVASS Library (AID 1347396).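 Also: ATP luminescence of surviving cells so rescue from viral cell killing; series mostly up to about 46 µM; % is scaled to controls: 0 for no effect and ±100 for the full control effect.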 The method, boiled down: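 Luminescent CellTiter Glo read-out of virus-induced cytotoxicity, 72 h post-infection, in Vero 766 cells. Compounds were tested at 11 concentrations; uninfected, vehicle-treated wells defined 100% inhibition.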
Test [19] can be described thus: Redox Reaction Profiling qHTS: Assay Interference Panel against the NCATS CANVASS Library (AID 1347401). Also: potency is read from the fitted curve at half-maximal effect.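 As to activation (redox signal): 100% = activation by 2 µM chloranil control.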 Summed up:
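Cell-free redox surrogate: 5 uM resazurin + 200 uM DTT, 50 mM HEPES pH 7.3/50 mM NaCl; cpds pinned, 11-pt qHTS; Ex525/Em598 read t0 and t=15 min, dark.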

Test [20] in a line: HEK-293 Cancer Cell Toxicity qHTS against the NCATS CANVASS Library (AID 1347355). Also: nearly all actives have a fitted effect of over 65% in size. Also: potency is read from the fitted curve at half-maximal effect. As to outcome: series mostly up to about 46 µM. Summed up: as §2

Records with an inconclusive call do not appear. Unmarked numbers belong to inactive results. Calls of active or inactive are those of the source. Calls follow the shape of the dose curve; as a rule, active = well fitted curve in the direction sought with a large enough effect; inconclusive = small, poorly fitted or top-dose-only effect, or another doubt; inactive = no such curve, though single readings can be large; an effect the other way counts as inactive or inconclusive.

Chain of Nuclear receptor subfamily 1 group I member 3 (Homo sapiens) (Q14994 whole entry, looked up): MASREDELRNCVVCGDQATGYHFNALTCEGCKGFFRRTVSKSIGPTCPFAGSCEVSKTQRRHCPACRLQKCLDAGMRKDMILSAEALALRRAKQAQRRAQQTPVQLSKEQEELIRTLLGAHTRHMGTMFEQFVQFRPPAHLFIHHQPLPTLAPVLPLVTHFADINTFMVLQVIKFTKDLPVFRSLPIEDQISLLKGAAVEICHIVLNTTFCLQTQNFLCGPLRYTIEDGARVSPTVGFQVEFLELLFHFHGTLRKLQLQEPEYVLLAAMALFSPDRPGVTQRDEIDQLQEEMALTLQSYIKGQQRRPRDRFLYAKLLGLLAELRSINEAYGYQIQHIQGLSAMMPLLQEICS

With `CC(=O)[C@@H]1[C@@H](O)C[C@H]2[C@]3(C)CC[C@H]4C(C)(C)CCC[C@]4(CO)[C@H]3C[C@H]3OC(=O)[C@@H]1[C@@]32C`, the Potency in [1] was 55.3 µM (active). For the same compound, the Potency result in test [2], in test [3], in test [4], in test [5], in test [6] and in test [7] was “inactive” in each case. Moreover, the Potency entry in test [8], in [9], in test [10], in test [11], in test [12] and in test [14] was “inactive” in each case. For the same compound, the Potency entry in [15], in [16], in [17], in test [18] and in test [19] was “inactive” each time. Also, the compound was classed as inactive in test [13].

Take `COc1ccc([C@@H]2c3cc(OC)c(OC)cc3C(=O)[C@H](C)C2C)cc1OC` (some centres not stated): the activity change, negative = cytotoxicity was 1.86% [at 7.64 µM] in test [2] and -1.95% [at 7.64 µM] in [4]. For the same compound, the outcome in [3] was “inactive [at 7.64 µM]”; in test [5] it was “inactive [at 9.19 µM]”; in [6] it was “inactive [at 7.64 µM]”; in test [20], “inactive [at 9.19 µM]”; in test [9], “inactive [at 9.19 µM]”. Besides, the activity change, negative = inhibition was 0.301% [at 11.5 µM] in test [7] and -2.16% [at 9.19 µM] in [11]. Further, the activity change, negative = toxicity in test [8] is -6.69% [at 9.19 µM]. In test [10], the activity change, negative = cytotoxic was 9.12% [at 9.19 µM]. For the same compound, the activation in test [12] is -1.07% [at 7.64 µM]; in [14], 4.12% [at 9.19 µM]; in test [16], 4.51% [at 9.19 µM]. Also, in test [13], the viability signal change, negative = cytotoxic is 10.6% [at 9.19 µM]. In addition, the activity change, negative = depolarization in test [15] is -7.07% [at 9.19 µM]. Also, the activation (cytotoxicity) in test [17] is -0.488% [at 9.19 µM]. Also, the activity change, negative = antiviral in test [18] was 5.82% [at 9.14 µM]. In test [19], the activation (redox signal) is -5.6% [at 11.4 µM].

For the compound `CN1CC[C@]2(c3cccc4c3N[C@@H]3N(C)CC[C@]43[C@@]34CCN(C)[C@@H]3Nc3ccccc34)c3ccccc3N[C@H]12`, the Potency entry in [1], in test [7], in test [12], in test [14], in test [15] and in test [16] was “inactive” each time. Further, the Potency result in test [18] and in test [19] was “inactive” each time. The Potency was 16.8 µM (active) in test [2]; 13.3 µM (active) in test [4]; 14.8 µM (active) in [5]; 7.43 µM (active) in test [20]; 16.6 µM (active) in test [8]; 2.96 µM (active) in test [9]. Further, the Potency is 3.72 µM (active) in test [10] and 26.3 µM (active) in [11].

On to `C=C(C)C(=O)O[C@H]1C[C@H](C)[C@@H](OC(C)=O)CC[C@@]2(C)O[C@@H]2[C@H]2OC(=O)C(COC(C)=O)=C12`, for which the Potency is 31.1 µM (active) in test [1]; 6.68 µM (active) in test [2]; 8.41 µM (active) in test [3]; 0.833 µM (active) in test [5]; 7.47 µM (active) in test [6]; 3.72 µM (active) in test [20]. The Potency in [9] is 6.62 µM (active); in test [10], 2.64 µM (active). Further, the Potency entry in test [4], in [7], in test [15], in [17] and in test [19] was “inactive” each time. The result in [13] was inactive.

Consider `CN1CCc2cc3c(c4c2[C@H]1[C@@H](O)c1ccccc1-4)OCO3`, for which the Potency in [1] was 44 µM (active); in test [2], 16.8 µM (active); in [20] it was 23.5 µM (active); in test [9], 18.7 µM (active); in [14], 26.3 µM (active); in test [15], 11.7 µM (active). The Potency in [16] was 20.9 µM (active); in test [19], 7.64 µM (active). Further, the Potency entry in [3], in test [6], in [11], in [12], in test [17] and in [18] was “inactive” throughout.

Turning to `C/C(=C\[C@H](C)C(=O)CCCC1CC(=O)NC(=O)C1)[C@@H]1OC(=O)/C=C/CC/C=C/C[C@@H](O)[C@@H]1C`, the Potency is 17.5 µM (active) in [1]; 1.88 µM (active) in [2]; 0.833 µM (active) in test [5]; 1.87 µM (active) in test [20]; 0.935 µM (active) in test [9]; 1.05 µM (active) in test [10]. The Potency in test [11] was 3.71 µM (active). Also, the Potency entry in [7], in test [12], in test [14], in [15], in test [16] and in test [17] was “inactive” each time. In addition, the Potency result in test [18] was “inactive”. Also, the compound was classed as inactive in test [13].
